Among the data in PubChem BioAssay (NCATS) are max response, outcome and Potency values, retold here.

Where “and” joins values, the source holds several entries; their conditions need not be identical. Equal entries are not always repeated. Results filed as inconclusive are left out. A number with no mark means an inactive call. Calls of active or inactive are those of the source. Calls follow the shape of the dose curve; as a rule, active = well fitted inhibition curve with a large enough effect; inconclusive = small, poorly fitted or top-dose-only effect; inactive = flat fitted curve, though single readings scatter.

The subject of one test is CRL-7250. Nature of the test: Cytotoxic Profiling of Annotated Libraries Using Quantitative High-Throughput Screening (AID 1296008). Also: potency is read from the fitted curve at half-maximal effect. As to max response: % is scaled to controls: 0 for no effect and ±100 for the full control effect. The settings on record: Five cell lines viability, CellTiter-Glo ATP luminescence, 48-72 h; max response: hits give low values. The method in brief:
(§1)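 Cytotoxicity was measured as CellTiter-Glo ATP luminescence, read after 10 min at room temperature. Compound treatment of the cells lasted 48 or 72 hr at 37 degrees Celsius in a qHTS format.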
For orientation: In ATP-based viability assays light output follows the ATP content of the culture.

The next test deals with HEK293. The test is described as above. The following applies: Five cell lines viability, CellTiter-Glo ATP luminescence, 48-72 h; max response: hits give low values. The procedure, abridged:
as §1

For the next test, the system named is HaCat. The description is as above. The following applies: Five cell lines viability, CellTiter-Glo ATP luminescence, 48-72 h; max response: hits give low values. The procedure, abridged:
as §1

For a further test, the system named is KB-3-1. The test is described as above. The following applies: Five cell lines viability, CellTiter-Glo ATP luminescence, 48-72 h; max response: hits give low values. The procedure, abridged: as §1
Test [1] has as its system NIH3T3. Described as above. The settings on record: Five cell lines viability, CellTiter-Glo ATP luminescence, 48-72 h; max response: hits give low values. The method in brief: as §1
Another test has as its system HEK293T. Put plainly: qHTS assay to identify novel small-molecules to repurpose for Merkel cell carcinoma treatment (AID 1296009). The settings on record: MCC and control cell lines, CellTiter-Glo viability, 72 h; at 44.8 µM (top of the series) unless noted. The method in brief:
(§2)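 72 hr, 37 degree celsius; NPC 8-pt / MIPE 11-pt dose response; compound pinned in DMSO; CellTiter-Glo, 10 min RT, luminescence; normalized to no-cell and DMSO controls.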

Test [2] concerns NIH3T3. Described as above. The following applies: MCC and control cell lines, CellTiter-Glo viability, 72 h; at 44.8 µM (top of the series) unless noted. The method in brief:
as §2

The subject of a further test is PC26. Nature of the test: qHTS profiling for inhibitors of Plasmodium falciparum proliferation (AID 504749).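 Also: 0% = DMSO vehicle and full inhibition = artemisinin control.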 The settings on record: P. falciparum in erythrocytes, SYBR Green DNA, 72 h; series mostly up to 28.7 µM. The method in brief:
(§3)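 Infected RBCs, 0.3% parasitemia/2.5% Hct final; cpd 72 h, 37 C, 5% CO2; lysis buffer with saponin/triton/SYBR Green I, o/n RT dark; FI 485/535; norm. to artemisinin (0.29 uM) and DMSO.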
(Quantitative high-throughput screening tests each substance at several concentrations.)

The subject of a further test is PC49. The description is as above. The settings on record: P. falciparum in erythrocytes, SYBR Green DNA, 72 h; series mostly up to 28.7 µM. The procedure, abridged: as §3
Another test relates to SC27B. Described as above. The following applies: P. falciparum in erythrocytes, SYBR Green DNA, 72 h; series mostly up to 28.7 µM. The procedure, abridged:
as §3

The test system of another test is TAB109. The description is as above. The settings on record: P. falciparum in erythrocytes, SYBR Green DNA, 72 h; series mostly up to 28.7 µM. The method in brief:
as §3

The subject of another test is TAB113. The test is described as above. The settings on record: P. falciparum in erythrocytes, SYBR Green DNA, 72 h; series mostly up to 28.7 µM. The method in brief: as §3
The next test concerns TAB165. The test is described as above. The settings on record: P. falciparum in erythrocytes, SYBR Green DNA, 72 h; series mostly up to 28.7 µM. The method in brief: as §3
Also: nearly all actives have a fitted effect of over 60% in size.

On to `CC1=C2C[C@H]3[C@@H](CC=C4C[C@@H](O)CC[C@@]43C)[C@@H]2CC[C@]12O[C@@H]1C[C@H](C)CN[C@H]1[C@H]2C`, for which the max response in the test with CRL-7250 is 0.632%; in the test on HaCat it was 3.98%; in the test with KB-3-1 it was 1.29%. For the same compound, the call in the test with HEK293, in the test on NIH3T3 [1], in the test with HEK293T and in the test on NIH3T3 [2] was inactive.
On to `CC(N)Cc1c[nH]c2ccccc12` (configuration not stated), for which the max response with CRL-7250 was -5.98%; in the test on HaCat, -7.15%. For the same compound, the call in the test on HEK293, in the test with KB-3-1, in the test with NIH3T3 [1], in the test on HEK293T and in the test on NIH3T3 [2] was inactive.
On to `CC12CCC3C(CCC4(O)CC(O)CCC34C=O)C1(O)CCC2C1=CC(=O)OC1` (configuration not stated), for which the Potency in the test on CRL-7250 was 326 nM (active); with HEK293 it was 1030 nM (active); in the test with HaCat, 1640 nM (active); in the test on KB-3-1, 1160 nM (active). Moreover, the outcome with NIH3T3 [1] and in the test with NIH3T3 [2] was inactive.
With `CN1C(=O)c2ccccc2NC(=O)[C@]12O[C@@H]2c1ccccc1`, the max response with CRL-7250 was -12.4%; in the test with HaCat, -12.1%; with KB-3-1, 8.97%; with NIH3T3 [1], -7.39%. The compound was classed as inactive in the test with HEK293 and in the test with HEK293T.
Regarding `CN(C(=O)Cc1ccccc1)C(CN1CCCC1)c1ccccc1` (configuration not stated), the max response was 0.97% in the test on CRL-7250, 0.503% in the test with HEK293, 2.22% in the test on HaCat and -9.97% in the test on KB-3-1. For the same compound, the compound was classed as inactive in the test with NIH3T3 [1] and in the test with NIH3T3 [2].
For `CO[C@H]1[C@H](O)[C@H](O[C@H]2CC[C@]3(C)C4CC[C@]5(C)[C@H](C6=CC(=O)OC6)CC[C@]5(O)C4CC[C@@H]3C2)O[C@@H](C)[C@@H]1O` (some centres not stated), the Potency in the test with CRL-7250 is 25.2 nM (active); in the test on HEK293, 22.4 nM (active); with HaCat, 2240 nM (active); in the test with KB-3-1, 89.3 nM (active). Moreover, the compound was classed as inactive in the test with NIH3T3 [1]. For the same compound, the outcome with NIH3T3 [2] was “inactive [at 17.4 µM]”.
`C[C@]12CC[C@@H](O)C[C@H]1CC[C@@H]1[C@@H]2CC[C@]2(C)C(=O)CC[C@@H]12`: the max response in the test on CRL-7250 is -3.83%; with HEK293, -17.8%; in the test on HaCat, -0.89%. In addition, the outcome in the test with KB-3-1, in the test on NIH3T3 [1] and in the test on NIH3T3 [2] was inactive.
Turning to `Clc1ccc(N2C[C@H]3CC[C@@H](C2)N3)nn1`, the max response is -3.23% with CRL-7250, 2.01% with HEK293, -0.574% in the test with HaCat and 2.38% in the test on KB-3-1. The call in the test on NIH3T3 [1] and in the test on NIH3T3 [2] was inactive.
For the compound `COC1C(O)C(C)OC(OC2C(CO)O[C@@H](O[C@@H]3CC4CCC5C(CC[C@]6(C)[C@@H](C7=CC(=O)OC7)CC[C@]56O)[C@@]4(C)[C@H](O)C3)C(O)C2O)C1O` (some centres not stated), the Potency is 485 nM (active) with CRL-7250, 432 nM (active) in the test with HEK293, 3430 nM (active) with HaCat and 862 nM (active) in the test on KB-3-1. Moreover, the result in the test with NIH3T3 [1] was inactive. The outcome with NIH3T3 [2] is “inactive [at 17.4 µM]”.
Turning to `CC(=O)OC1CC(O)C2(C)C(CC(OC(C)=O)C3(C)C2CCC2(C)C(c4ccoc4)C(=O)C4OC423)C1(C)C` (configuration not stated), the max response with CRL-7250 was -9.87%; in the test on HaCat it was -22.5%; with KB-3-1, 8.18%; in the test on NIH3T3 [1], -1.6%. The result in the test with HEK293 was inactive. Further, the outcome with HEK293T is “inactive [at 17.4 µM]”.
As to `CC(=O)OCC(=O)[C@H]1CC[C@H]2[C@@H]3CC[C@H]4C[C@H](O)CC[C@]4(C)[C@H]3C(=O)C[C@]12C`, in the test with KB-3-1, the max response was 2.82%.
As for `CCC(=O)O[C@]1(c2ccccc2)CCN(C)C[C@H]1C`, in the test with KB-3-1, the max response was -2.12%.
Same read-out and setting: to `CC1(C)S[C@@H]2[C@H](N)C(=O)N2[C@H]1C(=O)O` belongs -11.7%.
Still for that read-out and setting: the result for `CCCCCc1cc(O)c2c(c1)OC(C)(C)[C@@H]1CCC(C)=C[C@@H]21` reads -12.3%.
As to `O=[N+]([O-])C(Br)(CO)CO`, the Potency entry with PC26, in the test with PC49, in the test on SC27B, in the test with TAB109, with TAB113 and in the test on TAB165 was “inactive” in each case. For the same compound, the max response in the test on KB-3-1 was 1.16%.
As to `C[N+]1([O-])[C@@H]2CC(OC(=O)[C@H](CO)c3ccccc3)C[C@H]1[C@@H]1O[C@@H]12` (some centres not stated), in the test with KB-3-1, the max response was -17% and 5.47%.
The same measure, in the same setting: to `CCOC(=O)/C=C(C)/C=C/C[C@@H](C)CCCC(C)C` belongs 3.85%.
As for `C[C@H]1CC[C@@H]2[C@@H](C)[C@H]3[C@H](C[C@H]4[C@@H]5CC=C6CC(O[C@@H]7O[C@H](CO)[C@H](O)[C@H](O[C@@H]8O[C@H](CO)[C@@H](O)[C@H](O)[C@H]8O)[C@H]7O[C@H]7O[C@@H](C)[C@H](O)[C@@H](O)[C@H]7O)CC[C@]6(C)[C@H]5CC[C@]34C)N2C1` (some centres not stated), the Potency entry in the test with PC26, in the test with PC49, in the test on SC27B, in the test on TAB109, with TAB113 and with TAB165 was “inactive” in each case. Moreover, in the test with KB-3-1, the max response was 48.6%.
As to `C[C@@H](Cc1ccccc1)N(C)C`, the max response in the test on KB-3-1 was 9.66%.
The same measure, in the same setting: the result for `CC[C@H]1[C@@H]2C[C@H]3[C@@H]4N(C)c5ccccc5[C@]45C[C@@H](C2[C@H]5O)N3[C@@H]1O` (some centres not stated) reads -5.46%; that for `CN(C)CCCCCCN(C)C` (tested in a mixture with another compound), 0.743%; that for `C#CCN1CC(=O)N(COC(=O)C2C(C=C(C)C)C2(C)C)C1=O` (configuration not stated), -3.38%.
On to `CC(=O)O[C@H]1C[C@H](O[C@H]2[C@@H](O)C[C@H](O[C@H]3[C@@H](O)C[C@H](O[C@H]4CC[C@@]5(C)[C@H](CC[C@@H]6[C@@H]5C[C@@H](O)[C@]5(C)[C@@H](C7=CC(=O)OC7)CC[C@]65O)C4)O[C@@H]3C)O[C@@H]2C)O[C@H](C)[C@H]1O[C@@H]1O[C@H](CO)[C@@H](O)[C@H](O)[C@H]1O`, for which, in the test on KB-3-1, the Potency was 164 nM (active).
